# The list is not random: actives were taken first. Their share in the collection is about 2.3%.
# CHRM1 PAM – human CHRM1 positive allosteric modulation; P11229; CHO-K1 hM1, Fluo-8 calcium fluorescence, ACh EC20; 0% = ACh EC20, 100% = maximal ACh; activation, % at 3 µM; 0.088% of 360,000 active; AID 588819; in the data active = activation above about 19%, passing the limit was not always enough
# Target sequence (P11229 whole entry, looked up): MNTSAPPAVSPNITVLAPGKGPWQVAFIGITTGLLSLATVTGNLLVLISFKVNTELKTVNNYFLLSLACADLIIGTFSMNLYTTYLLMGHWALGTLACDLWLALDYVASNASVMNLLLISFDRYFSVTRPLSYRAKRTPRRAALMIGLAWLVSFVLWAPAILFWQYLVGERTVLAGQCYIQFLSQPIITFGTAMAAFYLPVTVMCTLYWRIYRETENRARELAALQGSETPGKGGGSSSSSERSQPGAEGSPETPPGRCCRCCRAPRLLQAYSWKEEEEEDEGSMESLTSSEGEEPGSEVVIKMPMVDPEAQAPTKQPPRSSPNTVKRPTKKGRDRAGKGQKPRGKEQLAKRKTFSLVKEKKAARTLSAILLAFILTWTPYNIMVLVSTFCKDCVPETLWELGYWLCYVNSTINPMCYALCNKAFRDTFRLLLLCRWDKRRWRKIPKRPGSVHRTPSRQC
# CHO-K1 Ca PAM – M1 PAM counterscreen hit in parental CHO-K1 cells | activation, % at 3 µM | AID 602247 | 0.02% of 360,000 active | ATP EC20, Fluo-8 calcium fluorescence; 0% at ATP EC20, 100% at ATP max;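 active = activation above the run cutoff, the mean activation of all test compounds plus 3 SD, cut at about 40% in these data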;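 also: peak over basal fluorescence ratio in a 140 s read after ATP addition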
# CHO-K1 Ca ag – nonselective activator or artifact in parental CHO-K1 cells. Fluo-8 calcium fluorescence; scaled to maximal ATP response, vehicle zero. activation, % at 3 µM. 0.48% of 360,000 active. AID 602248; in the data active = activation above about 15%;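 also: untransfected CHO-K1 host cells lacking M1 receptor as counterscreen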
# M1 antag – human CHRM1 antagonism; P11229; CHO-K1 hM1, Fluo-8 calcium fluorescence, ACh EC80 antagonist; inhibition, % at 3 µM; 1.3% of 360,000 active;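 active = percent inhibition above its own plate's cutoff, namely the mean of that plate's compound wells plus 3 SD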;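 also: peak over basal fluorescence ratio during 140 s after agonist addition; 0% = ACh EC80 plus DMSO and 100% = DMSO alone without agonist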
# M1 ag – human M1 muscarinic receptor agonism. P11229. CHO-K1 hM1, Fluo-8 calcium fluorescence, agonist mode; 0% DMSO, 100% acetylcholine EC100. activation, % at 3 µM. 0.33% of 360,000 active. AID 588814;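 active = activation above the run's mean compound activation plus 3 SD, cut at about 16% in these data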;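 also: peak over basal fluorescence ratio within a 140 s kinetic read after compound addition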
# CHO-K1 Ca antag – nonselective inhibitor or artifact in parental CHO-K1 cells; inhibition, % at 3 µM; 0.6% of 360,000 active; ATP-induced calcium, Fluo-8 fluorescence;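 active = inhibition above a per-plate cutoff, the plate's mean sample inhibition plus 3 SD, cut at about 24% in these data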;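 also: 0% = DMSO plus EC80 ATP and 100% = DMSO alone without ATP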
# * hit, by the source's call; x = not tested or not shown.
SMILES,CHRM1 PAM,CHO-K1 Ca PAM,CHO-K1 Ca ag,M1 antag,M1 ag,CHO-K1 Ca antag
CC(C)c1ccc(-n2nnnc2SCc2nc(N)nc(N)n2)cc1,0.6,9.4,3.2,-17.6,3.0,-21.1
COc1ccc(OC)c(/C=C2/Sc3ccccc3C2=O)c1,-13.5,-5.9,37.7*,31.2,25.0*,34.6*
CCOC(=O)/C(=C/C=C1\Sc2cc(C)c(C)cc2N1CC)C(C)=O,-16.0,-19.6,22.4*,32.6*,51.4*,19.6
COC(=O)C[C@H]1C[C@H]2c3cc(NC(=O)NC4CCCC4)ccc3O[C@H]2[C@@H](CO)O1,2.9,0.8,0.1,-4.5,-0.7,-11.5
CC(=O)c1ccc(OCc2cc(C(=O)N3CCC(Oc4ccccc4C)CC3)no2)cc1,-6.1,-15.2,2.5,0.1,-1.8,-12.1
Cc1cc(C)cc(NC(=S)NCC2CCCO2)c1 (stereo not drawn),-11.4,-3.4,0.2,11.7*,-2.5,6.1
CC(NCC(O)COc1ccc2ccccc2c1)c1ccccc1 (stereo not drawn),15.4,-13.5,15.7*,-7.0,-1.8,10.1
COc1ccc(CN2C(=O)C(CC(=O)NCCc3ccccn3)CC(C(=O)N3CCCCCC3)=C2C)cc1 (stereo not drawn),x,13.7,0.6,x,x,-26.2
Cn1c(=O)[nH]c(=O)c2c1nc(N1CCCCC1)n2C/C=N/NC(=O)c1cc(Br)ccc1O,0.6,-9.3,26.0*,-1.8,7.2,5.1
Cc1noc(C)c1COc1ccccc1C(=O)N1CCN(S(=O)(=O)c2ccc(C(C)C)cc2)CC1,1.4,8.3,2.3,-11.3,-7.4,-2.4
CCOc1ccc(NS(=O)(=O)c2ccc(C(=O)NCc3ccccn3)cc2)cc1,0.8,-7.8,21.1*,8.2,27.9*,1.4
COc1cc(/C=C/CNC[C@H]2O[C@@H](n3cc(C)c(=O)[nH]c3=O)C[C@@H]2O)ccc1O,-4.3,-0.9,0.3,1.0,-0.5,6.3
C=CCN(CC=C)S(=O)(=O)c1ccc2nc(NC(=O)C(C)C)sc2c1,-5.6,43.3*,33.2*,-5.5,23.9*,-14.5
CC(=O)Nc1ccc(-n2c(=O)c3ccccc3c3ccccc3c2=O)cc1,5.2,-0.2,-0.2,-5.8,-0.7,-14.3
Cc1cc(Cl)ccc1NC(=S)NCc1ccc(Cl)cc1,-13.4,-2.7,7.5,1.5,2.0,21.1
CCN1CCN(c2cc(C)c3cc(NC(=O)Cc4ccc(OC)c(OC)c4)ccc3n2)CC1,10.2,1.0,-0.7,-14.8,-7.2,28.4*
COc1cccc(NC(=O)Nc2nc(SC)ns2)c1,0.3,-12.3,14.2,6.0,6.3,19.8
OCCN1CCN(c2ncnc3c2ncn3[C@H]2CN(Cc3cccs3)C[C@@H](CO)O2)CC1,0.6,-2.2,0.4,-1.7,-3.9,-1.9
COc1cc(C(=O)O/N=C2\CCCc3c2ccc(OC)c3[N+](=O)[O-])cc(OC)c1OC,-17.3,-4.9,0.8,24.9*,-3.5,8.2
CCc1ccc(Nc2cc(=O)n(C3CCCCC3)c(=O)[nH]2)cc1,-3.2,3.5,19.0*,11.8,19.7*,3.4
CN1[C@@H](Cc2ccccc2)COc2cc(N3CCSCC3)ccc2S1(=O)=O,x,-0.5,3.8,x,x,2.4
COC(=O)CCC(=O)N1CCOCCOCCOCC1,0.9,23.4,15.8*,-3.3,-3.4,-2.3
CC1(C(=O)NS(=O)(=O)c2ccccc2)CCN1C(=O)CCc1ccc(Cl)cc1Cl (stereo not drawn),5.8,14.4,-0.1,-17.5,-2.0,-9.9
CC1(C(=O)NCc2cccc(C(F)(F)F)c2)CCN1Cc1ccc2ccccc2c1 (stereo not drawn),-18.6,10.4,0.8,32.0*,-8.1,-8.0
CC(=O)NC(=Cc1ccccc1)C(=O)N1CCCC1C(=O)O (stereo not drawn),6.6,0.5,3.3,-4.0,-2.1,8.4
SMILES,CHRM1 PAM,CHO-K1 Ca PAM,CHO-K1 Ca ag,M1 antag,M1 ag,CHO-K1 Ca antag
COC(=O)N1CCCCC1c1cc(C(=O)Nc2cccc3c2CCCC3)no1 (stereo not drawn),-1.4,4.4,0.4,-0.4,-5.8,17.3
CCCC(=O)N(Cc1cc(=O)[nH]c2ccccc12)c1ccc(C)cc1,-28.5,21.6,1.7,56.9*,1.3,-3.8
COc1ccc2c(c1)C(=O)N1[C@H]3c4cc(C)ccc4OC[C@@H]3[C@H](c3ccccc3)[C@]1(C)C(=O)N2,-32.2,9.5,-0.1,60.1*,-8.3,-7.3
COc1cccc(N2CCN(c3ncnc4c3[nH]c3ccc(F)cc34)CC2C)c1 (stereo not drawn),-20.8,-4.3,10.6,83.5*,6.9,54.8*
CCN1CCN(c2ccc(NC(=O)c3cccc(S(=O)(=O)N4CCCC4)c3)cc2)CC1,-28.1,16.3,0.7,74.3*,-7.1,-1.9
C=CCOC(=O)C1=C(C)NC(=S)C(C#N)(CC=C)C1c1ccccc1Cl (stereo not drawn),7.7,10.4,16.7*,-0.6,5.3,2.3
CCc1nc2ccc(C(=O)NCc3ccc4c(c3)OCO4)cn2c1N(C)Cc1cccs1,-17.6,10.6,3.0,14.9,-6.7,-7.9
COCCSc1ccccc1C(=O)Nc1ccc(Cl)cn1,11.8,20.8,0.7,-11.1,-6.4,-8.8
COc1ccc(-c2cc(C(=O)Nc3cccc(S(=O)(=O)NCc4ccco4)c3)c3ccccc3n2)cc1OC,-13.3,-4.1,6.9,40.6*,-1.1,-8.4
CCNC(=O)C1(C)CCCN(Cc2noc(-c3c(C)noc3C)n2)C1 (stereo not drawn),-2.5,-11.3,-0.2,-6.9,-1.6,-0.6
O=[N+]([O-])c1ccc(OCC(O)CN(C2CCCCC2)C2CCCCC2)cc1 (stereo not drawn),7.8,12.4,-0.7,-7.5,-14.3,-3.6
COc1cccc(S(=O)(=O)N(C)C[C@H]2OCc3cnnn3CCCC(=O)N([C@@H](C)CO)C[C@H]2C)c1,8.3,10.4,0.2,-3.9,-5.9,-4.0
CCc1ccccc1NC(=O)COC(=O)C1CC(=O)N(c2ccc(F)cc2)C1 (stereo not drawn),-5.9,-8.1,0.1,12.2,-3.3,28.8*
O=C(Nc1ccc(Cl)cc1)N(CCCN1CCOCC1)Cc1cccs1,-12.0,-4.0,1.5,4.8,-9.0,3.5
COc1ccc(CN2C[C@@H](CO)O[C@@H](n3cnc4c(N5CCOCC5)ncnc43)C2)cc1,9.8,16.7,0.8,-14.0,-0.7,-11.4
COCCCN1C(=O)C(CC(=O)NCCN2CCOCC2)CC(C(=O)N(C)C)=C1C (stereo not drawn),2.3,13.7,0.9,0.1,-5.2,3.0
CCCCNC(=O)c1ccc2nc(CC)c(N(CC)CCN(C)C)n2c1,7.0,1.5,-0.1,-13.0,-4.1,7.9
O=C(Nc1cc(=O)c2ccccc2o1)N1CCOCC1,-13.8,3.3,2.6,31.1*,1.4,10.5

# High-throughput results deposited in PubChem BioAssay by The Scripps Research Institute Molecular Screening Center.
